Experimental data reported in PubChem BioAssay (NCI).
“And” between values parts separate entries of the source, which are not always exact repeats. Identical values can stand only once. This is part of a sample that, as a whole, favours compounds with a hit. Of some 79,000 tested, about 15% had one in any assay. No stated cut-off is given here; in the data, active means growth inhibition above about 70%; inactive means the rest.

Key:
[1] = NCI Yeast Anticancer Drug Screen. Data for the rad50 strain (AID 155);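 further: 0% = growth of vehicle-only cultures of the same strain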; conditions: S. cerevisiae rad50 strain growth inhibition, stronger effect = higher value; at 50.0 µM unless noted
In short: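 Relative growth inhibition (compound vs vehicle) was measured in yeast with a defined repair-gene alteration.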

[2] = NCI Yeast Anticancer Drug Screen. Data for the mec2-1 strain (AID 157); conditions: S. cerevisiae mec2-1 strain, stronger effect = higher value; at 50.0 µM unless noted
In short: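 mec2-1 yeast strain, carrying an alteration in DNA damage repair or cell cycle control, was exposed to compounds; growth inhibition was measured relative to vehicle-treated controls.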

[3] = NCI Yeast Anticancer Drug Screen. Data for the sgs1 mgt1 strain (AID 161);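 further: 0% = growth of cultures given vehicle only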; conditions: S. cerevisiae sgs1 mgt1 strain, stronger effect = higher value; at 50.0 µM unless noted
In short: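 This yeast growth screen uses a strain with defined DNA-repair lesions; compound-treated growth is compared with vehicle-treated growth.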

[4] = NCI Yeast Anticancer Drug Screen. Data for the cln2 rad14 strain (AID 165);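 further: 0% = growth equal to vehicle treated cultures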; conditions: S. cerevisiae cln2 rad14 strain, stronger effect = higher value; at 50.0 µM unless noted
In short: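 Yeast carrying cln2 and rad14 alterations (cell cycle control and DNA damage repair) were exposed to compounds. Growth inhibition was measured against vehicle-treated controls.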

[5] = NCI Yeast Anticancer Drug Screen. Data for the bub3 strain (AID 167); conditions: S. cerevisiae bub3 mutant strain, stronger effect = higher value; at 50.0 µM unless noted
In short: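 Screening used yeast with an engineered genetic alteration affecting cell cycle control. Compound-exposed cultures were compared with vehicle cultures, and reduced growth was taken as inhibition.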

[6] = NCI Yeast Anticancer Drug Screen. Data for the mlh1 rad18 strain (AID 175); conditions: S. cerevisiae mlh1 rad18 strain growth inhibition, stronger effect = higher value; at 50.0 µM unless noted
In short: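 Growth inhibition of the yeast strain was measured after compound exposure and expressed relative to vehicle-treated controls. The strain carries defined defects in DNA damage repair.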

Measured: growth inhibition

C/C=C/C(=O)Oc1ccc[nH]c1=O
inactive: [1] -10.9% | [2] 13.1% | [3] 4.85% | [4] -2.15% | [5] 11.8% | [6] -4.25%

CCOC(Cc1ccccc1)OCC
inactive: [1] 20.9% | [2] 19.9% | [3] 18.4% | [4] -0.7% | [5] 10.9% | [6] 12.7%

COc1cc(C=O)c(Cl)cc1OC(C)=O
inactive: [1] 32.9% | [2] 21.9% | [3] 36.4% | [4] 32.8% | [5] -10.1% | [6] 27.9%

N=C(N)SCCCCCSC(=N)N
inactive: [1] 4.05% | [2] -12.2% | [3] -4.9% | [4] -3.15% | [5] -6.35% | [6] 12.8%

O=c1c2cc3c(=O)n4c(cc(-c5ccccc5)c5cc(Cl)ccc54)nc3cc2nc2cc(-c3ccccc3)c3cc(Cl)ccc3n12
inactive: [1] 14.2% | [2] 5.55% | [3] 18.9% | [4] 14.2% | [5] -1.05% | [6] -9.7%

CN(C)CCOC(=O)C1C2CC3OC(=O)C1C3C2 (stereo not given)
inactive: [1] -2.4% | [2] -13.6% | [3] 17.5% | [4] -5% | [5] 7.25% | [6] -19.4%

C=C1OC(n2cnc3c(=N)n(O)cnc32)C2OC(C)(C)OC12 (stereo not given)
inactive: [1] -3.6% | [2] 4.75% | [3] 13.2% | [4] -16.4% | [5] 1.9% | [6] -16.5%

CN(C)c1nc(N(C)C)nc(N(C)CN(C)c2ccc(Cl)cc2)n1
inactive: [1] -11.3% | [2] -23.3% | [3] -26.8% | [4] -11.3% | [5] -49% | [6] -16.4%

CC1OC(O)C(O)C(O)C1O (stereo not given)
inactive: [1] -19.3% and 13.9% | [2] -11.7% and 6.25% | [3] -43.6% and 31% | [4] -65.2% and 34.1% | [5] -39.3% and 27.2% | [6] -28.6% and 25.6%

CCN(CC)CCCC(C)Nc1ncnc2ccccc12 (stereo not given)
inactive: [1] 2.2% | [2] 8.95% | [3] 23.1% | [4] 15.6% | [5] -7.3% | [6] -2.25%

COc1ccc(N=C2C(=Nc3ccc(OC)cc3)N(c3ccccc3)C(=S)N2N=C=C2Sc3ccccc3N2C)cc1
inactive: [1] -13.2% | [2] -24% | [3] -18.4% | [4] -8.3% | [5] -4.05% | [6] -32%

COC(=O)Nn1c(C)c(C(=O)OC)c(C(=O)Nc2ccccc2)c1-c1ccccc1
inactive: [1] 6.1% | [2] -3% | [3] -5.2% | [4] -1.45% | [5] 5.05% | [6] 23.5%

CSC(N)=Nc1cccc2ccccc12
inactive: [1] -44.2% | [2] -59% | [3] -40.5% | [4] -10.9% | [5] -34.2% | [6] -41%

CCOC(=O)CSCC(=O)OCC
inactive: [1] 3.6% | [2] -9% | [3] -17.2% | [4] 8.45% | [5] -9.4% | [6] -4.65%

COc1ccccc1OC(=O)Nc1ccc(S(=O)(=O)NC2CCCCC2)cc1
inactive: [1] 12.1% | [2] -10.8% | [3] 0% | [4] 2.25% | [5] -5.95% | [6] -2.2%

Nc1ccccc1NC(=O)C(F)(F)C(F)(F)C(F)(F)C(=O)Nc1ccccc1N
inactive: [1] 3.15% | [2] -6.25% | [3] -14.6% | [4] -12.3% | [5] 28.6% | [6] -16.6%

Cc1ccc(S(=O)(=O)OC2C(OCc3ccccc3)OC(CO)C2O)cc1 (stereo not given)
inactive: [1] -6% | [2] 6.65% | [3] -9.2% | [4] 15.3% | [5] -0.6% | [6] -9.15%

Cc1c2c(c(C)c3c1C(=O)c1cc4c(cc1C3=O)OCO4)OC(C)(C)O2
inactive: [1] 14.3% | [2] 0.35% | [3] 21.4% | [4] 8.95% | [5] 11.6% | [6] 23.1%

CC(CO)Cc1ccccc1 (stereo not given)
inactive: [1] -1.85% | [2] -12.8% | [3] -11.2% | [4] 7.45% | [5] -3.7% | [6] -9.7%

CN(C)c1ccc(C(c2ccc(C(c3ccc(N(C)C)cc3)c3ccc(N(C)C)cc3)cc2)c2ccc(N(C)C)cc2)cc1
inactive: [1] -6.55% | [2] 4.8% | [3] -22.1% | [4] -0.8% | [5] -10.8% | [6] 14.6%

CC(=O)NNc1nc(C)c(C(=O)/C=C/c2ccc(NC(C)=O)cc2)s1
inactive: [1] 21.9% | [2] 16.1% | [3] 0.3% | [4] 9.15% | [5] 22.2% | [6] 31.5%

NC(=O)CSCC(N)=O
inactive: [1] 0.75% | [2] -13.9% | [3] 3.45% | [4] 6.05% | [5] -2.75% | [6] 22%

CC(C)(C)CNCCO
inactive: [1] -2.45% | [2] -23.4% | [3] -2% | [4] -7.5% | [5] -7.55% | [6] -6.3%

CC(C)=C1C2CCC1C(CO)C2CO (stereo not given)
inactive: [1] 4.95% | [2] -8.45% | [3] -13.5% | [4] -102% | [5] -2.4% | [6] -15.7%

COc1cccc(C(=O)c2ccncc2C)c1OC
inactive: [1] -14.6% | [2] -4.45% | [3] 9.95% | [4] -7.95% | [5] 28% | [6] -8.1%

Cc1cc(CSC(=N)N)c(CSC(=N)N)cc1C
inactive: [1] 9.75% | [2] -3.85% | [3] -2.45% | [4] -4.25% | [5] 4.65% | [6] 2.05%

N#CCC(=O)OCCCc1ccccc1
inactive: [1] 15.8% | [2] 9.2% | [3] -1.5% | [4] -32.5% | [5] 2.65% | [6] 0.45%

Cc1cc(C)nc(NS(=O)(=O)c2ccc(NC(=O)c3cccc4c(Nc5ccc(S(=O)(=O)Nc6nc(C)cc(C)n6)cc5)c5ccc(Cl)cc5nc34)cc2)n1
inactive: [1] 27.4% | [2] 35.7% | [3] 24.3% | [4] 33% | [5] 19.6% | [6] 30.7%

CCOC(=O)c1nc2ccccc2nc1NCc1cc(OC)c(OC)c(OC)c1
inactive: [1] -14.9% | [2] -11.9% | [3] -10.8% | [4] 5.65% | [5] -7.9% | [6] -29.4%

Nc1ncnc2c1ncn2C1OC(C(O)CO)C(O)C1O (stereo not given)
inactive: [1] -0.65% and -17.4% | [2] -1.4% and -71.8% | [3] -4.2% and -6.85% | [4] -81.3% and 10.2% | [5] 1.15% and 16.4% | [6] -16.1% and -31.6%

Cc1nc2c(N)n[nH]c(=O)n2n1
inactive: [1] -20.9% | [2] -14.4% | [3] -19.2% | [4] -54% | [5] 7.15% | [6] -4.7%

COc1ccc(N/C=C/C2=[N+](C)c3ccccc3C2(C)C)c(OC)c1
inactive: [1] 1.85% and -24.3% | [2] -17.2% and -19.6% | [3] -8.5% and -20.9% | [4] 0.45% and -58.4% | [5] -5.55% and -2.4% | [6] 5.5% and -7.05%

CCCCC(CC)C(O)P(=O)(O)O (stereo not given)
inactive: [1] -9.2% | [2] -15.1% | [3] -9.75% | [4] -14.3% | [5] 2.8% | [6] 0.45%

Oc1ccc(C(Cc2ccccc2)NCc2ccccc2)cc1 (stereo not given)
inactive: [1] -8.15% | [2] 14.6% | [3] 15.7% | [4] -12.6% | [5] 5.25% | [6] 17.9%

Cc1cnc(N)cn1 (tested in a mixture with another compound)
inactive: [1] -0.05% | [2] -6% | [3] 1.1% | [4] -52.2% | [5] 3.4% | [6] 8.1%
